Among the test systems are HCT-15 colon; HT29 colon; SNB-75 CNS; SNB-19 CNS; U251 CNS; PC-3 prostate; SK-MEL-5 melanoma; UACC-62 melanoma; LOX IMVI melanoma; SK-MEL-28 melanoma; SK-MEL-2 melanoma; EKVX NSCLC; SN12C renal; UO-31 renal; TK-10 renal; ACHN renal; CAKI-1 renal; A498 renal; CCRF-CEM leukemia; MOLT-4 leukemia.
Holding throughout (test): NCI-60 one-dose screen, 48 h (100 = growth as untreated, 0 = no growth, -100 = all killed)
Common to all, as to conditions: 10 µM unless noted

The panel holds about 83,000 compounds, 20% with a hit somewhere; the sample as a whole holds those more often.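 Note: values are percent growth. 100 is the growth of untreated cells, values between 100 and 0 indicate rising inhibition; between -100 and 0 indicates cell death.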 Values without a mark were called inactive. The source made the active and inactive calls. Rule for the calls: active = growth percent below 10; inactive = the rest.

Turning to `CS(=O)(=O)Nc1cncc(-c2ccc3ncnc(Nc4ccc(F)c(Cl)c4)c3c2)c1`, the growth with HCT-15 colon was 51.1%; in the experiment on HT29 colon it was 20.7%; with SNB-75 CNS, 33%; with SNB-19 CNS it was 42.9%; in the experiment with U251 CNS, 8.79% (active); in the experiment with PC-3 prostate, 34.5%. Further, the growth in the experiment on SK-MEL-5 melanoma is -50.1% (active); with UACC-62 melanoma it was 34.6%; in the experiment on LOX IMVI melanoma it was 28.3%; with SK-MEL-28 melanoma, 42.7%; in the experiment on SK-MEL-2 melanoma, 8.23% (active); in the experiment on EKVX NSCLC it was 0.905% (active). Besides, the growth is 33.9% with SN12C renal; 38.1% in the experiment on UO-31 renal; -2.22% (active) in the experiment on TK-10 renal; 32.3% in the experiment with ACHN renal; 44.7% with CAKI-1 renal; -7.33% (active) with A498 renal. The growth is 11.8% in the experiment on CCRF-CEM leukemia and -22.8% (active) with MOLT-4 leukemia.

Take `CN(C)c1ccc(-c2cc(-c3ccc(Nc4nc(Nc5ccc(Cl)cc5)nc(Nc5ccc(Cl)cc5)n4)cc3)nc(N)c2C#N)cc1`: the growth in the experiment on HCT-15 colon is 75.9%; in the experiment on HT29 colon, 80.3%; in the experiment on SNB-75 CNS it was 83.8%; with SNB-19 CNS, 97.8%; in the experiment on U251 CNS, 63.3%; with PC-3 prostate, 57.7%. Besides, the growth with SK-MEL-5 melanoma was 66.7%; in the experiment with UACC-62 melanoma, 91%; in the experiment with LOX IMVI melanoma it was 72.7%; with SK-MEL-28 melanoma, 88.7%; in the experiment with SK-MEL-2 melanoma it was 68.5%; in the experiment on EKVX NSCLC, 79.8%. Also, the growth in the experiment on SN12C renal is 113%; in the experiment on UO-31 renal, 67.5%; in the experiment on TK-10 renal, 104%; with ACHN renal, 82.4%; in the experiment on CAKI-1 renal, 82.3%; with A498 renal, 92.5%. Moreover, the growth in the experiment on CCRF-CEM leukemia was 46.9%; in the experiment on MOLT-4 leukemia it was 45%.

As to `O=C(Nc1ccccc1O)c1ccccc1Nc1ccnc(C(F)(F)F)c1`, the growth in the experiment with HCT-15 colon was 104%; in the experiment with HT29 colon, 124%; in the experiment with SNB-75 CNS, 90.7%; with SNB-19 CNS it was 107%; in the experiment with U251 CNS it was 102%; in the experiment on PC-3 prostate, 94.4%. Further, the growth was 70.7% in the experiment on SK-MEL-5 melanoma; 57.7% with UACC-62 melanoma; 89.3% in the experiment on LOX IMVI melanoma; 117% in the experiment with SK-MEL-28 melanoma; 104% in the experiment with SK-MEL-2 melanoma; 93% with EKVX NSCLC. The growth was 87.3% in the experiment on SN12C renal; 66.2% in the experiment on UO-31 renal; 136% with TK-10 renal; 93.8% in the experiment on ACHN renal; 98.3% with CAKI-1 renal; 145% in the experiment with A498 renal. Moreover, the growth in the experiment with CCRF-CEM leukemia was 84.8%; with MOLT-4 leukemia, 74.5%.

Turning to `COc1ccc(-c2cc(C(=O)N3N=C(c4ccc(N)cc4)CC3c3ccccc3)c3ccccc3n2)cc1` (stereo not given), the growth with HCT-15 colon is 24.6%; in the experiment with HT29 colon, 10.3%; in the experiment on SNB-75 CNS, -1.79% (active); in the experiment with SNB-19 CNS it was 47.8%; in the experiment on U251 CNS it was 36.9%; in the experiment on PC-3 prostate it was 32.5%. In addition, the growth was 36.2% in the experiment on SK-MEL-5 melanoma; 40.3% in the experiment on UACC-62 melanoma; 39.7% in the experiment on LOX IMVI melanoma; 53.1% in the experiment on SK-MEL-28 melanoma; 39.8% in the experiment with SK-MEL-2 melanoma; 70.8% in the experiment on EKVX NSCLC. For the same compound, the growth is 51.7% in the experiment on SN12C renal; 45.5% in the experiment with UO-31 renal; 58.4% with TK-10 renal; 37.6% in the experiment on ACHN renal; 24.5% with CAKI-1 renal; 29.1% with A498 renal. Also, the values for the growth with CCRF-CEM leukemia and in the experiment on MOLT-4 leukemia were 25.6% and 35.2%, respectively.

Turning to `C/C(=N\Nc1nc(C)cs1)c1cc2ccccc2o1`, the growth is 98.8% with HCT-15 colon; 103% with HT29 colon; 119% in the experiment with SNB-75 CNS; 96.4% in the experiment with SNB-19 CNS; 94% in the experiment with U251 CNS; 70.2% in the experiment with PC-3 prostate. Moreover, the growth in the experiment on SK-MEL-5 melanoma is 92%; with UACC-62 melanoma it was 85.5%; with LOX IMVI melanoma, 85.8%; in the experiment with SK-MEL-28 melanoma it was 110%; in the experiment with SK-MEL-2 melanoma, 104%; in the experiment with EKVX NSCLC, 56.3%. In addition, the growth was 91.8% in the experiment with SN12C renal; 55.4% in the experiment with UO-31 renal; 134% in the experiment on TK-10 renal; 86.6% in the experiment with ACHN renal; 75.9% with CAKI-1 renal; 99.9% with A498 renal. In addition, the growth in the experiment with CCRF-CEM leukemia is 79.1%; in the experiment with MOLT-4 leukemia, 85.9%.

As for `Cn1cc(-c2nn3cc(-c4ccccc4)nc3s2)c2ccccc21`, the growth in the experiment on HCT-15 colon was 44.7%; in the experiment with HT29 colon it was 44.5%; in the experiment on SNB-75 CNS it was 39.8%; in the experiment with SNB-19 CNS, 73.4%; with U251 CNS, 77.9%; in the experiment on PC-3 prostate, 75.9%. Further, the growth is 65.5% in the experiment with SK-MEL-5 melanoma; 54% in the experiment on UACC-62 melanoma; 79.4% in the experiment on LOX IMVI melanoma; 71.1% with SK-MEL-28 melanoma; 79.6% in the experiment on SK-MEL-2 melanoma; 72.5% in the experiment with EKVX NSCLC. In addition, the growth in the experiment with SN12C renal was 78.7%; in the experiment on UO-31 renal it was 42.8%; in the experiment with TK-10 renal, 95.5%; with ACHN renal it was 74.2%; in the experiment on CAKI-1 renal it was 55.3%; with A498 renal, 85.3%. For the same compound, the growth with CCRF-CEM leukemia is 76.4%; in the experiment on MOLT-4 leukemia, 65.3%.

As for `O=C1CC2C=CCN2C=C1NC(=O)C1CCCCC1` (stereo not given), the growth was 98% in the experiment with HCT-15 colon; 97.7% in the experiment on HT29 colon; 87.3% in the experiment on SNB-75 CNS; 111% in the experiment on SNB-19 CNS; 97.9% with U251 CNS; 94.8% with PC-3 prostate. Further, the growth in the experiment on SK-MEL-5 melanoma was 102%; with UACC-62 melanoma, 108%; in the experiment on LOX IMVI melanoma it was 96.9%; in the experiment on SK-MEL-28 melanoma, 107%; in the experiment with SK-MEL-2 melanoma, 101%; with EKVX NSCLC, 92.1%. The growth with SN12C renal is 110%; in the experiment on UO-31 renal, 94.9%; in the experiment with TK-10 renal, 90.6%; with ACHN renal, 105%; with CAKI-1 renal, 97.7%; in the experiment on A498 renal, 128%. Also, the growth with CCRF-CEM leukemia was 122%; in the experiment on MOLT-4 leukemia, 99.5%.
